# Experimental data reported in PubChem BioAssay (NCATS).
# Several values for one entry are separate records, joined by “and”; a condition that tells them apart may be missing. Equal entries are not always repeated. Results filed as inconclusive are left out. Where a structure was tested more than once in an assay, its records may differ in their call. Values without a mark were called inactive. Activity calls are given as the source filed them. Calls come from the whole dose curve; as a rule, active = well fitted inhibition curve with a large enough effect; inconclusive = small, poorly fitted or top-dose-only effect; inactive = flat fitted curve, though single readings scatter.
# Assays:
# CRL-7250 = normal cell line; assay: Cytotoxic Profiling of Annotated Libraries Using Quantitative High-Throughput Screening (AID 1296008); details: Five cell lines viability, CellTiter-Glo ATP luminescence, 48-72 h; max response: active compounds read low; note: potency is the fitted concentration of half-maximal effect; for max response: % is set by controls: 0 for no effect and ±100 for the full control effect
# Method in brief: (§1)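 Cytotoxicity was measured as CellTiter-Glo ATP luminescence, read after 10 min at room temperature. Compound treatment of the cells lasted 48 or 72 hr at 37 degrees Celsius in a qHTS format.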
# HEK293 = assay: as above; details: Five cell lines viability, CellTiter-Glo ATP luminescence, 48-72 h; max response: active compounds read low
# Method in brief: as §1
# HaCat = assay: as above; details: Five cell lines viability, CellTiter-Glo ATP luminescence, 48-72 h; max response: active compounds read low
# Method in brief: as §1
# KB-3-1 = assay: as above; details: Five cell lines viability, CellTiter-Glo ATP luminescence, 48-72 h; max response: active compounds read low
# Method in brief: as §1
# NIH3T3 = assay: as above; details: Five cell lines viability, CellTiter-Glo ATP luminescence, 48-72 h; max response: active compounds read low
# Method in brief: as §1
# SC27B = assay: qHTS profiling for inhibitors of Plasmodium falciparum proliferation (AID 504749);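 note: 0% = DMSO vehicle and full inhibition = artemisinin control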; details: P. falciparum in erythrocytes, SYBR Green DNA, 72 h; series mostly up to 28.7 µM
# Method in brief: (§2)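 Infected RBCs, 0.3% parasitemia/2.5% Hct final; cpd 72 h, 37 C, 5% CO2; lysis buffer with saponin/triton/SYBR Green I, o/n RT dark; FI 485/535; norm. to artemisinin (0.29 uM) and DMSO.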
# TAB109 = assay: as above; details: P. falciparum in erythrocytes, SYBR Green DNA, 72 h; series mostly up to 28.7 µM
# Method in brief: as §2
# TAB113 = assay: as above; details: P. falciparum in erythrocytes, SYBR Green DNA, 72 h; series mostly up to 28.7 µM
# Method in brief: as §2
# W2 = assay: as above; details: P. falciparum in erythrocytes, SYBR Green DNA, 72 h; series mostly up to 28.7 µM
# Method in brief: as §2
# TAB165 = assay: as above; details: P. falciparum in erythrocytes, SYBR Green DNA, 72 h; series mostly up to 28.7 µM
# Method in brief: as §2
# Note: nearly all actives have a fitted effect of over 60% in size.
structure (smiles),measurement,setting,value
CCOC(CN1C(=O)[C@](CC(=O)Nc2ccc(C)cc2)(NC(=O)Nc2ccc(C)cc2)c2ccccc21)OCC,max response,CRL-7250,2.73%
same,max response,HEK293,-3.95%
same,max response,HaCat,-19.2%
same,max response,KB-3-1,-11%
same,max response,NIH3T3,-3.18%
COc1ccc2c3c1OC1C[C@@H](O)C=C[C@@]31CCN(C)C2 (some centres undefined),max response,CRL-7250,-0.2%
same,max response,HEK293,-3.03%
same,outcome,HaCat,inactive
same,max response,KB-3-1,-3.8%
same,max response,NIH3T3,1.03%
OC[C@@H](O)[C@H](O)[C@H](O)[C@@H](O)CO,max response,CRL-7250,3.59% and -3.14%
same,outcome,HEK293,inactive
same,outcome,HaCat,inactive
same,max response,KB-3-1,-5.61% and 12.2%
same,outcome,NIH3T3,inactive
COc1cc(N2CCC(N3CCN(C)CC3)CC2)ccc1Nc1ncc(Cl)c(Nc2ccccc2S(=O)(=O)C(C)C)n1,Potency,CRL-7250,1460 nM (active)
same,Potency,HEK293,1.16 µM (active)
same,Potency,HaCat,3660 nM (active)
same,Potency,KB-3-1,920 nM (active)
same,Potency,NIH3T3,1.64 µM (active)
Cc1[nH]c(C=C2C(=O)Nc3ccc(S(=O)(=O)Cc4c(Cl)cccc4Cl)cc32)c(C)c1C(=O)N1CCC[C@H]1CN1CCCC1,max response,CRL-7250,1.44%
same,Potency,HEK293,23.5 µM (active)
same,max response,HaCat,-4.31%
same,max response,KB-3-1,1.95%
same,max response,NIH3T3,-20.1%
COc1cccc([C@@H](C)NCCCc2ccccc2Cl)c1,outcome,CRL-7250,inactive
same,max response,HEK293,1.17%
same,outcome,HaCat,inactive
same,outcome,KB-3-1,inactive
same,outcome,NIH3T3,inactive
CN(C)C1CCN(C(=O)c2ccc(NC(=O)Nc3nc(N4CCOCC4)nc(N4CCOCC4)n3)cc2)CC1,Potency,CRL-7250,0.6 nM (active)
same,Potency,HEK293,0.142 µM (active)
same,Potency,HaCat,252 nM (active)
same,Potency,KB-3-1,50.2 nM (active)
same,Potency,NIH3T3,0.0935 µM (active)
CC1(C)CCC[C@@]2(C)[C@@H]1CC[C@@]1(C)OC(=O)C[C@H]21,max response,CRL-7250,1.92%
same,max response,HEK293,-1.67%
same,outcome,HaCat,inactive
same,max response,KB-3-1,5.91%
same,max response,NIH3T3,1.1%
COc1ccc(-c2nc(N3CCOCC3)c3sc(CN(C)c4ncc(C(=O)NO)cn4)cc3n2)cn1,Potency,CRL-7250,59 nM (active)
same,Potency,HEK293,0.0166 µM (active)
same,Potency,HaCat,148 nM (active)
same,Potency,KB-3-1,26.4 nM (active)
same,Potency,NIH3T3,0.118 µM (active)
CCN(CC)CCOc1ccc(C(=C(Cl)c2ccccc2)c2ccccc2)cc1,max response,CRL-7250,-5.74%
same,outcome,HEK293,inactive
same,max response,HaCat,-8.22%
same,outcome,KB-3-1,inactive
same,max response,NIH3T3,2.62%
NC1=N[C@@]2(c3cc(NC(=O)c4ccc(F)cn4)ccc3F)COC[C@@H]2CS1,outcome,CRL-7250,inactive
same,max response,HEK293,-6.98%
same,max response,HaCat,-6.87%
same,max response,KB-3-1,8.68%
same,max response,NIH3T3,4.73%
CN(C[C@@H]1COCCO1)S(=O)(=O)Nc1ccc2ccc3ncc(-c4cnn(C)c4)cc3c(=O)c2c1,Potency,CRL-7250,469 nM (active)
same,Potency,HEK293,4.18 µM (active) and 6.51 µM (active)
same,Potency,HaCat,10300 nM (active)
same,Potency,KB-3-1,7430 nM (active)
same,Potency,NIH3T3,1.32 µM (active) and 8.2 µM (active)
CO[C@@H](C(=O)N1Cc2[nH]nc(NC(=O)c3ccc(N4CCN(C)CC4)cc3)c2C1)c1ccccc1,Potency,CRL-7250,5260 nM (active)
same,Potency,HEK293,4.18 µM (active)
same,Potency,HaCat,2350 nM (active)
same,Potency,KB-3-1,11800 nM (active)
same,Potency,NIH3T3,14.8 µM (active)
O=c1cc(N2CCOCC2)oc2c(-c3cccc4c3sc3ccccc34)cccc12,max response,CRL-7250,-14.3%
same,Potency,HEK293,2.96 µM (active)
same,max response,HaCat,-6.51%
same,outcome,KB-3-1,inactive
same,Potency,NIH3T3,16.6 µM (active)
O=C(O)C(O)Cc1ccc(O)c(O)c1 (centres undefined),max response,CRL-7250,-24.8%
same,outcome,HEK293,inactive
same,max response,HaCat,-1.88%
same,max response,KB-3-1,5.06%
same,max response,NIH3T3,-0.893%
CC1(C)CCC(CN2CCN(c3ccc(C(=O)NS(=O)(=O)c4ccc(NCC5CCOCC5)c([N+](=O)[O-])c4)c(Oc4cnc5[nH]ccc5c4)c3)CC2)=C(c2ccc(Cl)cc2)C1,max response,CRL-7250,-2.21% and -9.69%
same,max response,HEK293,-5.37% and -6.15%
same,max response,HaCat,-24.1% and -27.2%
same,max response,KB-3-1,0.966%
same,max response,NIH3T3,-21% and 4.74%
COC(=O)C1=CO[C@@H](O)[C@@H]2C(CO)=CC[C@@H]12,max response,CRL-7250,0.508%
same,max response,HEK293,4.92%
same,max response,HaCat,3.95%
same,max response,KB-3-1,-1.15%
same,outcome,NIH3T3,inactive
Cc1ccc(/C=N/NC(=O)c2ccccc2Oc2ccccc2)o1,max response,CRL-7250,-0.512%
same,Potency,HEK293,20.9 µM (active)
same,max response,HaCat,-2.81%
same,max response,NIH3T3,-19%
O=C1Nc2ccc(Cl)cc2C(C#CC2CC2)(C(F)(F)F)O1 (centres undefined),Potency,SC27B,inactive
same,outcome,TAB109,inactive
same,Potency,TAB113,inactive
same,Potency,W2,inactive
same,max response,CRL-7250,-18.6%
same,max response,HEK293,-29.6%
same,outcome,HaCat,inactive
same,max response,KB-3-1,-17.5%
same,max response,NIH3T3,-6.53%
CN1C[C@H]2c3ccccc3Oc3ccc(Cl)cc3[C@@H]2C1,max response,CRL-7250,-7.6% and -3.52%
same,Potency,HEK293,10.6 µM (active)
same,outcome,HaCat,inactive
same,max response,KB-3-1,-7.18%
same,max response,NIH3T3,-1.33% and 3.58%
CCN(CC)C(=O)c1ccc(O)c(OC)c1,Potency,SC27B,inactive
same,outcome,TAB109,inactive
same,Potency,TAB113,inactive
same,Potency,TAB165,inactive
same,Potency,W2,inactive
same,max response,CRL-7250,-9.2%
same,max response,HEK293,-4.79%
same,outcome,HaCat,inactive
same,max response,KB-3-1,2.39% and -3.02%
same,max response,NIH3T3,-4.21%
CC(C)(C)c1ccc(C(O)CCCN2CCC(C(O)(c3ccccc3)c3ccccc3)CC2)cc1 (centres undefined),outcome,CRL-7250,inactive
same,max response,HEK293,-7.01%
same,max response,HaCat,1.94%
same,max response,KB-3-1,-14.6% and -4.64%
same,max response,NIH3T3,-3.57%
C[N+](C)(C)CCCCCC[N+](C)(C)C,Potency,SC27B,inactive
same,outcome,TAB109,inactive
same,Potency,TAB113,inactive
same,Potency,TAB165,inactive
same,Potency,W2,inactive
same,max response,CRL-7250,-5.15%
same,outcome,HEK293,inactive
same,max response,HaCat,2.98%
same,max response,KB-3-1,21.4%
same,outcome,NIH3T3,inactive
CO[C@H]1C(=O)[C@]2(C)[C@@H](OC)C[C@H]3OC[C@@]3(OC(C)=O)[C@H]2[C@H](OC(=O)c2ccccc2)[C@]2(O)C[C@H](OC(=O)[C@H](O)[C@@H](NC(=O)OC(C)(C)C)c3ccccc3)C(C)=C1C2(C)C,max response,CRL-7250,-47%
same,max response,HEK293,-66.4%
same,max response,HaCat,-71.6%
same,Potency,KB-3-1,0.8 nM (active)
same,max response,NIH3T3,-69.8%
O=C(OCC#CCSc1nnc(-c2cccc3ccccc23)o1)c1cc2ccccc2s1,max response,CRL-7250,3.01%
same,outcome,HEK293,inactive
same,max response,HaCat,-10.9%
same,max response,KB-3-1,-5.32%
same,outcome,NIH3T3,inactive
O=C(Nc1c(Cl)cncc1Cl)c1ccc(OC(F)F)c(OCC2CC2)c1,max response,CRL-7250,-6.52%
same,max response,HEK293,0.493%
same,outcome,HaCat,inactive
same,outcome,KB-3-1,inactive
same,max response,NIH3T3,-4.15%
N#Cc1ccc(NC(=O)Nc2ccccc2Br)c2n[nH]nc12,max response,CRL-7250,-24.9%
same,max response,HEK293,-11%
same,outcome,HaCat,inactive
same,max response,KB-3-1,1.71%
same,max response,NIH3T3,3.86%
CCN(CC)CCOC(=O)c1ccc(N)cc1,Potency,SC27B,inactive
same,outcome,TAB109,inactive
same,Potency,TAB113,inactive
same,Potency,TAB165,inactive
same,Potency,W2,inactive
same,max response,CRL-7250,-12%
same,outcome,HEK293,inactive
same,outcome,HaCat,inactive
same,max response,KB-3-1,14%
same,max response,NIH3T3,-2.46%
NCCS,Potency,SC27B,inactive
same,outcome,TAB109,inactive
same,Potency,TAB113,inactive
same,Potency,TAB165,inactive
same,Potency,W2,inactive
same,max response,CRL-7250,-9.34%
same,outcome,HEK293,inactive
same,outcome,HaCat,inactive
same,max response,KB-3-1,-0.944% and -2.01%
same,max response,NIH3T3,4.3%
CC1CCC(C(=O)N(c2cc(C#CC(C)(C)C)sc2C(=O)O)C2CCC(O)CC2)CC1 (centres undefined),max response,CRL-7250,-4.19% and 3.8%
same,max response,HEK293,-1.31%
same,outcome,HaCat,inactive
same,max response,KB-3-1,-8.44% and -2.14%
same,max response,NIH3T3,-3.97%
same,outcome,NIH3T3,inactive
